Among the test systems are DU-145 prostate; K-562 leukemia; MALME-3M melanoma; MDA-MB-231 breast; RXF 393 renal; SF-268 CNS; SF-295 CNS; SF-539 CNS; UACC-257 melanoma; M14 melanoma; HCT-15 colon; HT29 colon; SNB-75 CNS; SNB-19 CNS; U251 CNS; PC-3 prostate; SK-MEL-5 melanoma; UACC-62 melanoma; SK-MEL-28 melanoma.
Holding throughout (assay): NCI-60 one-dose screen, 48 h (100 = growth as untreated, 0 = no growth, -100 = all killed)
Holding throughout (conditions): 10 µM unless noted

The panel holds about 83,000 compounds, 20% with a hit somewhere; the sample as a whole holds those more often.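 Single-dose data. Exposure time 48 hours. Values below 10 considered active.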 A number with no mark means an inactive call. Calls of active or inactive are those of the source.

In the case of `CN1CCN(c2ccc3nc(/N=C/c4ccc5sc(-c6ccc([N+](=O)[O-])cc6)nc5c4)sc3c2)CC1`, the growth in the experiment on DU-145 prostate is 106%; with K-562 leukemia it was 90.6%; in the experiment with MALME-3M melanoma it was 96.7%; with MDA-MB-231 breast, 112%; in the experiment with RXF 393 renal, 129%; in the experiment on SF-268 CNS, 111%. For the same molecule, the growth is 96% with SF-295 CNS; 93.4% in the experiment on SF-539 CNS; 101% in the experiment with UACC-257 melanoma; 104% in the experiment on M14 melanoma; 102% in the experiment with HCT-15 colon; 103% in the experiment on HT29 colon. Further, the growth with SNB-75 CNS is 106%; in the experiment with SNB-19 CNS, 104%; in the experiment with U251 CNS it was 93.9%; in the experiment on PC-3 prostate, 104%; with SK-MEL-5 melanoma, 90.6%; in the experiment on UACC-62 melanoma it was 104%. Also, the growth in the experiment with SK-MEL-28 melanoma is 107%.

For the molecule `Cn1c(NCCc2ccc(O)c(O)c2)nc2c1c(=O)n(Cc1ccc(Cl)cc1)c(=O)n2C`, the growth is 87.3% with DU-145 prostate; 77.1% in the experiment on K-562 leukemia; 82.3% in the experiment on MALME-3M melanoma; 52.3% in the experiment on MDA-MB-231 breast; 73.2% in the experiment with RXF 393 renal; 72.4% with SF-268 CNS. The growth was 103% in the experiment on SF-295 CNS; 82.7% in the experiment on SF-539 CNS; 117% in the experiment on UACC-257 melanoma; 78.8% in the experiment on M14 melanoma; 40.7% in the experiment with HCT-15 colon; 101% in the experiment on HT29 colon. In addition, the growth in the experiment on SNB-75 CNS was 57.1%; in the experiment with SNB-19 CNS, 93%; in the experiment with U251 CNS, 104%; in the experiment on PC-3 prostate, 60%; with SK-MEL-5 melanoma it was 75.3%; with UACC-62 melanoma it was 82.7%. Further, the growth in the experiment with SK-MEL-28 melanoma is 86%.

For the molecule `NC(N)=N/N=C/c1ccc(Br)cc1`, the growth was 80% in the experiment on DU-145 prostate; 4.4% (active) in the experiment on K-562 leukemia; 45% with MALME-3M melanoma; 38.1% in the experiment with MDA-MB-231 breast; 70.8% with RXF 393 renal; 62% with SF-268 CNS. The growth in the experiment on SF-295 CNS is 48.3%; in the experiment on SF-539 CNS it was 62.2%; with UACC-257 melanoma, 58.6%; in the experiment with M14 melanoma, 14.6%; in the experiment on HCT-15 colon, 23.4%; in the experiment on HT29 colon it was 9.57% (active). Further, the growth in the experiment on SNB-75 CNS is 34%; with SNB-19 CNS, 35.8%; in the experiment with U251 CNS, 25.4%; in the experiment on PC-3 prostate, 27.8%; with SK-MEL-5 melanoma, 13.2%; in the experiment with UACC-62 melanoma, 36.3%. In addition, the growth with SK-MEL-28 melanoma was 58.9%.

On to `O=C1C2=C(CCN(Cc3ccccc3)C2)N2CCN=C2N1Cc1ccc(F)cc1F`, for which the growth is 32.6% in the experiment with DU-145 prostate; 33.1% in the experiment with K-562 leukemia; 41.5% in the experiment with MALME-3M melanoma; 20.4% in the experiment with MDA-MB-231 breast; 55% with RXF 393 renal; 40.2% in the experiment on SF-268 CNS. The growth was 5.35% (active) in the experiment with SF-295 CNS; 40.1% in the experiment on SF-539 CNS; 13.6% in the experiment on UACC-257 melanoma; 35.9% in the experiment with M14 melanoma; 20.4% in the experiment on HCT-15 colon; 34% in the experiment on HT29 colon. Also, the growth in the experiment on SNB-75 CNS is 46.7%; with SNB-19 CNS, 30.1%; with U251 CNS, 21.3%; in the experiment with PC-3 prostate, 21.3%; in the experiment on SK-MEL-5 melanoma, 27.5%; with UACC-62 melanoma, 44.5%. Further, the growth in the experiment on SK-MEL-28 melanoma was 57.9%.

Take `Cc1cc(-c2ccccc2)cc(SC#N)[n+]1[O-]`: the growth with DU-145 prostate is 46.6%; with K-562 leukemia, 16%; in the experiment on MALME-3M melanoma, 59.3%; in the experiment with MDA-MB-231 breast it was 52.7%; in the experiment on RXF 393 renal, 49.6%; with SF-268 CNS, 43.3%. For the same molecule, the growth was 23.2% in the experiment with SF-295 CNS; 43.5% in the experiment with SF-539 CNS; 59.2% in the experiment on UACC-257 melanoma; 19.3% in the experiment with M14 melanoma; 24.7% in the experiment with HCT-15 colon; 50.6% with HT29 colon. The growth in the experiment with SNB-75 CNS is 78.5%; with SNB-19 CNS it was 41.2%; in the experiment with U251 CNS it was 24.1%; in the experiment on PC-3 prostate, 38.7%; with SK-MEL-5 melanoma, 32.6%; in the experiment with UACC-62 melanoma it was 28.8%. Further, the growth in the experiment with SK-MEL-28 melanoma is 45.1%.

For the molecule `Clc1ccc2c(NCCCN3CCN(c4nc(N5CCOCC5)nc5ccccc45)CC3)ccnc2c1`, the growth with DU-145 prostate is 27.1%; in the experiment on K-562 leukemia, -46.2% (active); in the experiment on MALME-3M melanoma, -82% (active); with MDA-MB-231 breast, -34.5% (active); in the experiment on RXF 393 renal it was -76.6% (active); in the experiment on SF-268 CNS it was 46.7%. The growth in the experiment with SF-295 CNS is -46.7% (active); in the experiment with SF-539 CNS it was -82.7% (active); with UACC-257 melanoma it was -68.3% (active); in the experiment on M14 melanoma, -80.3% (active); in the experiment with HCT-15 colon, -32.8% (active); with HT29 colon, -19.2% (active). Besides, the growth in the experiment with SNB-75 CNS is 89.4%; in the experiment with SNB-19 CNS it was 21.7%; with U251 CNS it was -14.3% (active); in the experiment with PC-3 prostate, 37.5%; in the experiment on SK-MEL-5 melanoma it was -96.8% (active); in the experiment on UACC-62 melanoma, -33.1% (active). Moreover, the growth in the experiment with SK-MEL-28 melanoma is -85% (active).

As to `C=C(C)[C@@H]1CC[C@]2(CO)CC[C@]3(C)[C@H](CC[C@@H]4[C@@]5(C)C=C(C#N)C(=O)C(C)(C)[C@@H]5CC[C@]43C)[C@@H]12`, the growth with DU-145 prostate was 18.9%; with K-562 leukemia it was 7.75% (active); in the experiment on MALME-3M melanoma, 32.9%; in the experiment on MDA-MB-231 breast, 15.9%; with RXF 393 renal, -61.2% (active); in the experiment on SF-268 CNS, 25.4%. In addition, the growth in the experiment with SF-295 CNS is -2.71% (active); in the experiment on SF-539 CNS, 20.5%; in the experiment with UACC-257 melanoma, 4.1% (active); with M14 melanoma, 15.8%; in the experiment on HCT-15 colon, 3.8% (active); in the experiment with HT29 colon it was 8.33% (active). Besides, the growth is 52.1% in the experiment on SNB-75 CNS; 18.5% in the experiment with SNB-19 CNS; 9.63% (active) in the experiment with U251 CNS; 6.8% (active) in the experiment on PC-3 prostate; 12% in the experiment with SK-MEL-5 melanoma; -33% (active) with UACC-62 melanoma. In the experiment on SK-MEL-28 melanoma, the growth was 20.9%.

(Values after PubChem BioAssay (NCI).)
